Data: PubChem BioAssay (NCI)
This is part of a sample that, as a whole, favours compounds with a hit. Of some 79,000 tested, about 15% had one in any assay. Active and inactive are the calls of the source. No stated cut-off is given here; in the data, active means growth inhibition above about 70%; inactive means the rest.

Assay: NCI Yeast Anticancer Drug Screen. Data for the cln2 rad14 strain (AID 165);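 further: 0% = growth equal to vehicle treated cultures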
Details: S. cerevisiae cln2 rad14 strain, at 5.0 µM (retest, dose inferred, filed as 0.5), stronger effect = higher value
Method in brief: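 Compounds are applied to the cln2 rad14 yeast strain, and growth is then compared with that of vehicle-treated cultures to give inhibition.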

Row | SMILES | growth inhibition
1 | C=CC(=O)N1C/C(=C\c2ccc(F)cc2)C(=O)/C(=C/c2ccc(F)cc2)C1 | 19% (inactive)
2 | CCOc1ccc2c(c1)n([O-])c1ccccc1[n+]2=O | 31% (inactive)
3 | O=C(/C(Cl)=N/O)c1ccccc1 | 38% (inactive)
4 | O=C(NC1CCN(Cc2ccccc2)CC1)c1ccc(I)cc1 | 81% (active)
5 | O=C1c2ccccc2CCC1C(O)(C(F)(F)F)C(F)(F)F (stereo not given) | 4% (inactive)
6 | O=C(C(=O)n1ncc(Cl)c(Cl)c1=O)n1ncc(Cl)c(Cl)c1=O | -6% (inactive)
7 | OC1OCC(OCc2ccccc2)C(OCc2ccccc2)C1OCc1ccccc1 (stereo not given) | -3% (inactive)
8 | CN1CCC(OC(=O)c2ccc3ncccc3c2)CC1 | -5% (inactive)
9 | CCC(c1ccc(O)cc1)C(CC)c1ccc(OCC(N)=O)cc1 (stereo not given) | -18% (inactive)
10 | CCCCCCCC(=O)O[C@H]1[C@H]2[C@@H](CC1(C)C)C(=O)[C@]13O[C@H]1C(=O)[C@]1(CO1)[C@]23C | 80% (active)
11 | CN1CCCN(C)C1c1cc([N+](=O)[O-])ccc1O | 11% (inactive)
12 | CCOC(=O)C[n+]1c(C)sc2ccccc21 | -7% (inactive)
13 | O=C(O)C(CCc1cccc2ccccc12)c1ccccc1 (stereo not given) | -4% (inactive)
14 | O=C1C(Cl)=C(Cl)C(=O)C2CC=CCC12 (stereo not given) | 85% (active)
15 | Nc1n[nH]c(=O)c2cccnc12 | 5% (inactive)
16 | OC(CBr)c1cc(-c2ccccc2)nc2ccccc12 (stereo not given) | -17% (inactive)
17 | O=C(O)CCCc1ccc2c(c1)CC1(C2)Cc2ccc(CCCC(=O)O)cc2C1 | 22% (inactive)
18 | CC1=Nc2ccccc2/C1=C\c1c(C)[nH]c2ccccc12 | 10% (inactive)
19 | CC(=O)C(C(=N)C#N)C(=O)Nc1ccccc1 (stereo not given) | -14% (inactive)
20 | COc1ccc2nc3cc(Cl)ccc3c(NCCC[N+](C)(C)CCCCCCCCCC[N+](C)(C)CCCNc3c4ccc(Cl)cc4nc4ccc(OC)cc34)c2c1 | 24% (inactive)

Row | SMILES | growth inhibition
21 | Oc1cc(Cl)cc2c1-c1ccc(Cl)cc1C2O (stereo not given) | 28% (inactive)
22 | CC1(C)OC(=O)C(=NNc2ccccc2[N+](=O)[O-])C(=O)O1 | -2% (inactive)
23 | Clc1ccc(OCC2CO2)c(Cl)c1 (stereo not given) | 5% (inactive)
24 | O=c1ccc([N+](=O)[O-])c[nH]1.[Ag] | 98% (active)
25 | O=C1CSC(c2c[nH]c3ccccc23)N1c1cccc(Cl)c1 (stereo not given) | 6% (inactive)
26 | Fc1cccc(NC(=S)SCc2ccco2)c1 | -2% (inactive)
27 | S=c1[nH]nc(SCc2ccc(Cl)c(Cl)c2)c2[nH]cnc12 | -10% (inactive)
28 | Cc1c(Cl)cccc1NC(=O)/C(Cl)=C(\Cl)C(=O)O | 1% (inactive)
29 | Nc1ccc2ccc3cccc4ccc1c2c34 | -1% (inactive)
30 | O=C(C(/C=N/C(=S)NCc1ccccc1)=C(/O)c1ccccc1)c1ccccc1 | -9% (inactive)
31 | C/C(=N\NC(=S)Nc1ccc(Cl)cc1)c1nc2ncccc2[nH]1 | -38% (inactive)
32 | O=C(/C=C\c1ccc(Cl)c(Cl)c1)c1cccs1 | -6% (inactive)
33 | CC12CC(O)C3C(CCC4CCCCC43C)C1CC/C2=N/O (stereo not given) | 8% (inactive)
34 | CCCn1cc2c(SC)nc(SC)nc2n1 | 2% (inactive)
35 | Cc1ccc(C2(O)c3ccccc3-c3ccccc32)cc1 | -9% (inactive)
36 | C=CCc1ccc2c(C)cc[n+](C)c2c1O | -17% (inactive)
37 | COC(=O)c1nc(NC#N)[nH]c(=O)c1CCCCCc1cnc(NC#N)nc1 | -4% (inactive)
38 | Cc1c2cnccc2c(C)c2c1c1ccccc1n2CCOC(=O)c1ccccc1 | 39% (inactive)
39 | C/C(=N/O)c1ccc2c(c1)C(C)c1ccccc1-2 (stereo not given) | -60% (inactive)
40 | Oc1ccc2ccccc2c1I | 79% (active)
